From PubChem BioAssay (NCATS) come the findings set out here.

Inconclusive results are not listed. Active and inactive are the calls of the source. Unless noted, the call rests on the fitted dose curve; in most records, active means well fitted curve in the direction sought with a large enough effect; inconclusive means small, poorly fitted or top-dose-only effect, or another doubt; inactive means no such curve, though single readings can be large; an effect the other way counts as inactive or inconclusive.

Assay [1] deals with T1, Tyrosine-protein phosphatase non-receptor type substrate 1 (Homo sapiens) + Leukocyte surface antigen CD47 (Homo sapiens) (UniProt P78324+Q08722). In words: CD47-SIRPalpha protein protein interaction - LANCE assay qHTS validation (AID 1347057; active means well fitted curve in the direction sought with a large enough effect in the signal ratio, with a control signal flat, not every such curve was filed as active; the % refers to the signal ratio; further: series mostly up to about 38 µM). The essentials: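 Inhibition of soluble CD47/SIRPalpha ectodomain association by titrated compounds, measured as 665/615 nm time-resolved FRET ratio after sequential 30 min room-temperature incubations.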

Assay [2] addresses T1, Tyrosine-protein phosphatase non-receptor type substrate 1 (Homo sapiens) + Leukocyte surface antigen CD47 (Homo sapiens). In words: CD47-SIRPalpha protein protein interaction - HTRF assay qHTS validation (AID 1347058; active means well fitted curve in the direction sought with a large enough effect in the signal ratio, not every such curve was filed as active; the % refers to the signal ratio; further: series mostly up to about 38 µM). The essentials: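 Soluble extracellular domains (6His-CD47, Avi-tag-biotinylated SIRPalpha) in PBS pH 7.4 with 0.05% IGEPAL CA-630. Compounds were preincubated 30 min at RT with CD47 and anti-His-Eu, then SIRPalpha and SAV-XL665 were added. TR-FRET 665/615 ratio.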

Assay [3] has the same target. In words: CD47-SIRPalpha protein protein interaction - Alpha assay qHTS validation (AID 1347059).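 Further: bead proximity luminescence from CD47 binding SIRPalpha after compound preincubation with SIRPalpha.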 The essentials:
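SIRPalpha-biotin 25 nM + cpd, 30 min RT, dark; add CD47-His 12.5 nM, 30 min; add Ni-NTA/SAV beads 10 ug/mL, 30 min; AlphaScreen. Buffer PBS pH 7.4 + 0.05% IGEPAL CA-630. Non-biotinylated SIRPalpha as control inhibitor.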

Assay [4] concerns the target Parathyroid hormone/parathyroid hormone-related peptide receptor (Homo sapiens) (UniProt Q03431). Kind of assay: qHTS for PTHR1 Agonists: Optimization Screen against the NCGC LOPAC library (AID 1347079).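 Further: GloSensor cAMP luminescence in HEK-293 GP2 cells expressing human PTHR1 with IBMX.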 The essentials:
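Signal increase flags agonism. GP2 cells, derived from HEK-293, express human PTHR1 and a GloSensor cAMP construct.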

Assay [5] is described as follows: qHTS for Inhibitors of the Functional Ribonucleoprotein Complex (vRNP) of Lassa (LASV) Arenavirus: LASV Primary Screen - GLuc reporter signal (AID 1347082; calls by dose curve; tested in HEK293 reporter line; further: series mostly up to about 57 µM; nearly all actives have a fitted effect of over 60% in size).
Assay [6] is described as follows: qHTS for Inhibitors of the Functional Ribonucleoprotein Complex (vRNP) of Lassa (LASV) Arenavirus: Viability assay - alamar blue signal for LASV Primary Screen (AID 1347083; calls by dose curve; tested in HEK293 reporter line; further: nearly all actives have a fitted effect of over 80% in size; further: potency means the concentration at half of the fitted maximal effect).
A short description of assay [7]: qHTS for Inhibitors of the Functional Ribonucleoprotein Complex (vRNP) of Lymphocytic Choriomeningitis Arenaviruses (LCMV): Viability assay - alamar blue signal for LCMV Primary Screen (AID 1347085; calls by dose curve; tested in HEK293 reporter line; further: nearly all actives have a fitted effect of over 80% in size; further: potency means the concentration at half of the fitted maximal effect).
Assay [8] deals with Nucleoprotein (Lymphocytic choriomeningitis virus (strain Armstrong)) (UniProt P09992). In words: qHTS for Inhibitors of the Functional Ribonucleoprotein Complex (vRNP) of Lymphocytic Choriomeningitis Arenaviruses (LCMV): LCMV Primary Screen - GLuc reporter signal (AID 1347086; calls by dose curve; further: series mostly up to about 57 µM; nearly all actives have a fitted effect of over 70% in size).
Nucleoprotein (Lymphocytic choriomeningitis virus (strain Armstrong)), sequence (P09992 whole entry, looked up): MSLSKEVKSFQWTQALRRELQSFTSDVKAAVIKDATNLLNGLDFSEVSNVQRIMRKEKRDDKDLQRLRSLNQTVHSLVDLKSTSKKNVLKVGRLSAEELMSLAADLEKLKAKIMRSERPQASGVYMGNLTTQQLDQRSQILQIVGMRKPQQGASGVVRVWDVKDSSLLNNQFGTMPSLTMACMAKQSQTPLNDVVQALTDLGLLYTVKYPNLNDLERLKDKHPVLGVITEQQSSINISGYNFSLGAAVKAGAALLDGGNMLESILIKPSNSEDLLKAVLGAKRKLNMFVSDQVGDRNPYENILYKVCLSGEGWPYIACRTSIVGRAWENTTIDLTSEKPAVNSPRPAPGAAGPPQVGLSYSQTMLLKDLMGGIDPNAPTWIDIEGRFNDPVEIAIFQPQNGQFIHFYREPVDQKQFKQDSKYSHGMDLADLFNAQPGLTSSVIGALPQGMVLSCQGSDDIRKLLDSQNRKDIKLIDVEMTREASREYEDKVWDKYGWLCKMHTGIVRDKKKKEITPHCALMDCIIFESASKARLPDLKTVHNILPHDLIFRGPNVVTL

T1 sequence (P78324 whole entry, looked up, the tested form may be a part): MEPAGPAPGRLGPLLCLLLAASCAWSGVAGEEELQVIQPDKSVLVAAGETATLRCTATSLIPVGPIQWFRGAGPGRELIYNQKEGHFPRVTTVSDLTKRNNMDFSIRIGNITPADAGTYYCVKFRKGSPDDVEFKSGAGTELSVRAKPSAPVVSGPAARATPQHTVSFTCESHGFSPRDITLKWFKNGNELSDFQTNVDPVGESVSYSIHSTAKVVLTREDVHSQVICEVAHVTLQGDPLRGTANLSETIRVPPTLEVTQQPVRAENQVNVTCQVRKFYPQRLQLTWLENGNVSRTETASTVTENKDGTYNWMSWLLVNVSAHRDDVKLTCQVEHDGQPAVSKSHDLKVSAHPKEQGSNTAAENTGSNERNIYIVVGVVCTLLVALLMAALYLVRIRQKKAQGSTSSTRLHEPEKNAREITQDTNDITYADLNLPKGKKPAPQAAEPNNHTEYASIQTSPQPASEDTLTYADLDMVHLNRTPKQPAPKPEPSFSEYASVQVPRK
T1 sequence (Q08722 whole entry, looked up, the tested form may be a part): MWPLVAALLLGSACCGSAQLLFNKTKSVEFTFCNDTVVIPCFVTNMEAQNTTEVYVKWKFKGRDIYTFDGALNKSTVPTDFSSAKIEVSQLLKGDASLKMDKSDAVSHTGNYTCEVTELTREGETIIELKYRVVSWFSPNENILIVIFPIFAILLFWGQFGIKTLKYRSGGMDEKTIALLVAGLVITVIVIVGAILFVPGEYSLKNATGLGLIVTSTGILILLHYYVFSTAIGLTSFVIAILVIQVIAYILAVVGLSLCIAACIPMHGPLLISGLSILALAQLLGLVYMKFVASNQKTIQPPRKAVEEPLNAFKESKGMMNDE
Parathyroid hormone/parathyroid hormone-related peptide receptor (Homo sapiens), sequence (Q03431 whole entry, looked up): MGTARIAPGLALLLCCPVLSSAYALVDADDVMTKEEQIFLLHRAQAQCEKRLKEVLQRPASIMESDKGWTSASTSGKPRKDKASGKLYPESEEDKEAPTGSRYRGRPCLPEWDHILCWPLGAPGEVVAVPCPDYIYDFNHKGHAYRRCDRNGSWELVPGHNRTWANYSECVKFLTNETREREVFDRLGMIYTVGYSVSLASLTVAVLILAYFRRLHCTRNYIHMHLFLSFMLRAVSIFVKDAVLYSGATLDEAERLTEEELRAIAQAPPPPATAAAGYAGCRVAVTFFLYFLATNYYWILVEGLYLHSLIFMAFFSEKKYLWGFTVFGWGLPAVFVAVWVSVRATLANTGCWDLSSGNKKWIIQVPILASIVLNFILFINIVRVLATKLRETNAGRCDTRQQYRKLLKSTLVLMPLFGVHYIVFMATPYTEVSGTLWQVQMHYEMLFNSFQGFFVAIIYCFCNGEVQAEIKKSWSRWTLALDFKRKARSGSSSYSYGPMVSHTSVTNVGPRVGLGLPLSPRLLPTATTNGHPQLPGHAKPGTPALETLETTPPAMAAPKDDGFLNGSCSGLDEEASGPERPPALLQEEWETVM

As to `C[N+]1(C)CCc2cc3c(cc2[C@H]1[C@@H]1OC(=O)c2c1ccc1c2OCO1)OCO3`, the Potency result in assay [1], in assay [3], in assay [4], in assay [5], in assay [6] and in assay [7] was “inactive” in each case. Besides, in assay [8], the Potency entry was “inactive”. Besides, in assay [2], the result was inactive.
For `CCCC[N+]1(C)C2CC(OC(=O)[C@H](CO)c3ccccc3)CC1C1OC12` (stereo partly specified), the Potency result in assay [1], in assay [3], in assay [4], in assay [5], in assay [6] and in assay [7] was “inactive” in each case. In assay [8], the Potency result is “inactive”. Besides, the outcome in assay [2] was inactive.
Take `COc1ccc2[nH]cc(CCN)c2c1`: the Potency result in assay [1], in assay [3], in assay [5], in assay [6], in assay [7] and in assay [8] was “inactive” in each case. Also, the result in assay [2] was inactive.
Consider `CC(N)c1cccc(Cl)c1Cl` (stereo unspecified), for which the Potency result in assay [1], in assay [3], in assay [4], in assay [5], in assay [6] and in assay [7] was “inactive” throughout. For the same compound, in assay [8], the Potency entry is “inactive”. In addition, the result in assay [2] was inactive.
Consider `CC(C)(C)OC(=O)NC1[C@H]2CNC[C@@H]12` (stereo partly specified), for which the Potency result in assay [1] and in assay [3] was “inactive” each time. Besides, the outcome in assay [2] was inactive.
Turning to `Ic1ccccc1CNC1C2CCN(CC2)C1C(c1ccccc1)c1ccccc1` (stereo unspecified), the Potency entry in assay [1], in assay [3] and in assay [4] was “inactive” throughout. In addition, in assay [2], the result was inactive.
Turning to `CC(N)Cc1c[nH]c2ccc(OCc3cccs3)cc12` (stereo unspecified), the Potency result in assay [1], in assay [3], in assay [5], in assay [6], in assay [7] and in assay [8] was “inactive” in each case. The result in assay [2] was inactive.
Consider `NNC(N)=O`, for which the Potency result in assay [1], in assay [3], in assay [4], in assay [5], in assay [6] and in assay [7] was “inactive” each time. Further, the Potency entry in assay [8] is “inactive”. The result in assay [2] was inactive.
As for `Nc1ccc(CCN2CCN(c3cccc(C(F)(F)F)c3)CC2)cc1`, the Potency entry in assay [1], in assay [3], in assay [5], in assay [6], in assay [7] and in assay [8] was “inactive” each time. Besides, the result in assay [2] was inactive.
`CC(C)(C)c1cc(C=C(C#N)C#N)cc(C(C)(C)C)c1O`: the Potency entry in assay [1], in assay [3] and in assay [4] was “inactive” each time. The outcome in assay [2] was inactive.
In the case of `CCCN1CC[C@@H]2c3cc(O)ccc3CC[C@@H]21`, the Potency entry in assay [1], in assay [3], in assay [4], in assay [5], in assay [6] and in assay [7] was “inactive” each time. Further, in assay [8], the Potency result is “inactive”. The outcome in assay [2] was inactive.
On to `CC(N)Cc1c[nH]c2ccc(O)cc12` (stereo unspecified), for which the Potency entry in assay [1], in assay [3], in assay [5], in assay [6], in assay [7] and in assay [8] was “inactive” each time. In assay [2], the result was inactive.
With `c1ccc2cc(CC3=NCCN3)ccc2c1`, the Potency entry in assay [1], in assay [3], in assay [4], in assay [5], in assay [6] and in assay [7] was “inactive” in each case. The Potency result in assay [8] was “inactive”. The result in assay [2] was inactive.
For the compound `C[N+](C)(C)CCOC(=O)CBr`, the Potency entry in assay [1], in assay [3], in assay [4], in assay [5], in assay [6] and in assay [7] was “inactive” throughout. Further, the Potency entry in assay [8] is “inactive”. Also, in assay [2], the outcome was inactive.
With `CC(=O)NBr`, the Potency result in assay [1], in assay [3], in assay [4], in assay [5], in assay [6] and in assay [7] was “inactive” in each case. In assay [8], the Potency result was “inactive”. Besides, the result in assay [2] was inactive.
`O=C1CC[C@@]2(O)C3Cc4ccc(O)c5c4C2(CCN3CC2CC2)[C@H]1O5` (stereo partly specified): the Potency entry in assay [1], in assay [3], in assay [4], in assay [5], in assay [6] and in assay [7] was “inactive” each time. For the same compound, the Potency entry in assay [8] is “inactive”. For the same compound, the outcome in assay [2] was inactive.
In the case of `CCCN(CCC)C1CCc2cccc(O)c2C1` (stereo unspecified), the Potency entry in assay [1], in assay [3], in assay [4], in assay [5], in assay [6] and in assay [7] was “inactive” each time. In addition, in assay [8], the Potency result is “inactive”. In addition, the result in assay [2] was inactive.
For the compound `CC(C)(O)[C@@H]1C2OC(=O)[C@@H]1[C@]1(O)C[C@H]3O[C@]34C(=O)O[C@H]2[C@]14C` (tested in a mixture with another compound), the Potency entry in assay [1], in assay [3], in assay [5], in assay [6], in assay [7] and in assay [8] was “inactive” each time. In assay [2], the outcome was inactive.
In the case of `CP(=O)(O)C1=CCNCC1`, the Potency result in assay [1], in assay [3], in assay [5], in assay [6], in assay [7] and in assay [8] was “inactive” throughout. Also, the outcome in assay [2] was inactive.
On to `O=C(NC1CN2CCC1CC2)c1cc2ccoc2cn1` (stereo unspecified), for which the Potency entry in assay [1] and in assay [3] was “inactive” in each case. Further, the result in assay [2] was inactive.
On to `Cc1cc([C@@H]2CCCN2C)on1`, for which the Potency entry in assay [1], in assay [3], in assay [4], in assay [5], in assay [6] and in assay [7] was “inactive” each time. The Potency entry in assay [8] is “inactive”. Besides, the result in assay [2] was inactive.
As for `CCCN(CCC)[C@H]1CCc2c(F)ccc(O)c2C1`, the Potency result in assay [1], in assay [3], in assay [4], in assay [5], in assay [6] and in assay [7] was “inactive” throughout. In addition, in assay [8], the Potency entry is “inactive”. Besides, the outcome in assay [2] was inactive.
In the case of `C#CCN[C@H](C)Cc1ccccc1`, the Potency entry in assay [1], in assay [3], in assay [4], in assay [5], in assay [6] and in assay [7] was “inactive” throughout. In assay [8], the Potency result is “inactive”. Further, in assay [2], the outcome was inactive.
As to `CCCN1CCC[C@@H](c2cccc(O)c2)C1`, the Potency entry in assay [1], in assay [3], in assay [4], in assay [5], in assay [6] and in assay [7] was “inactive” throughout. In addition, the Potency entry in assay [8] was “inactive”. Further, the result in assay [2] was inactive.
`C[N+](C)(C)CC#CCOC(=O)Nc1cccc(Cl)c1`: the Potency entry in assay [1], in assay [3], in assay [4], in assay [5], in assay [6] and in assay [7] was “inactive” in each case. Moreover, the Potency result in assay [8] is “inactive”. Also, in assay [2], the outcome was inactive.
As for `Nc1cc2c(ncn2CCOCP(=O)(O)O)c(=O)[nH]1`, the Potency result in assay [1] and in assay [3] was “inactive” in each case. Further, the outcome in assay [2] was inactive.
As to `Clc1cc(I)cc(Cl)c1NC1=NCCN1`, the Potency entry in assay [1], in assay [3], in assay [4], in assay [5], in assay [6] and in assay [7] was “inactive” throughout. In assay [8], the Potency entry was “inactive”. For the same compound, in assay [2], the outcome was inactive.
In the case of `CCS(=O)(=O)Nc1cccc(C(=C2CCCCC2)c2cnc[nH]2)c1`, the Potency entry in assay [1], in assay [3], in assay [5], in assay [6], in assay [7] and in assay [8] was “inactive” throughout. In addition, the result in assay [2] was inactive.
Turning to `CCCN(CCC)CCc1ccc(O)c(O)c1`, the Potency result in assay [1], in assay [3], in assay [5], in assay [6], in assay [7] and in assay [8] was “inactive” throughout. For the same compound, the result in assay [2] was inactive.
Turning to `N[C@@]1(C(=O)O)CC[C@@H](C(=O)O)C1`, the Potency result in assay [1], in assay [3], in assay [4], in assay [5], in assay [6] and in assay [7] was “inactive” in each case. Further, the Potency entry in assay [8] is “inactive”. Besides, the outcome in assay [2] was inactive.
`NC(=O)COc1c(F)cc(SCCNS(=O)(=O)c2ccccc2)cc1F`: the Potency entry in assay [1], in assay [3], in assay [4], in assay [5], in assay [6] and in assay [7] was “inactive” each time. For the same compound, in assay [8], the Potency result is “inactive”. Also, the result in assay [2] was inactive.
`Oc1ccc2c3c1O[C@H]1c4[nH]c5ccccc5c4C[C@@]4(O)C(C2)N(CC2CC2)CCC314` (stereo partly specified): the Potency entry in assay [1], in assay [3], in assay [4], in assay [5], in assay [6] and in assay [7] was “inactive” each time. Further, the Potency entry in assay [8] is “inactive”. Also, in assay [2], the result was inactive.
Turning to `NCCc1c[nH]c2ccc(C(N)=O)cc12`, the Potency result in assay [1], in assay [3], in assay [4], in assay [5], in assay [6] and in assay [7] was “inactive” each time. In addition, the Potency result in assay [8] is “inactive”. Besides, the outcome in assay [2] was inactive.
On to `CC1(C(=O)O)C2CCC(O2)C1(C)C(=O)O` (stereo unspecified), for which the Potency result in assay [1], in assay [3] and in assay [4] was “inactive” throughout. In assay [2], the result was inactive.
Regarding `c1ccc2c(c1)[I+]c1ccccc1-2`, the Potency result in assay [1], in assay [3] and in assay [4] was “inactive” each time. In assay [2], the outcome was inactive. For the same compound, the Potency in assay [6] is 1.58 µM (active); in assay [7], 6.31 µM (active).
As to `C[N+]1(C)CCOC(O)(c2ccc(-c3ccc(C4(O)C[N+](C)(C)CCO4)cc3)cc2)C1` (stereo unspecified), the Potency entry in assay [1], in assay [3], in assay [4], in assay [5], in assay [6] and in assay [7] was “inactive” each time. Besides, in assay [8], the Potency result was “inactive”. For the same compound, the outcome in assay [2] was inactive.
